About 7,900 targets were measured; listed, in parts, are those with a hit and a random draw of the rest. About 0.6% of all pairs of compound and target were hits.
These targets were tested with c1cn2cc(-c3ccc4cn[nH]c4c3)nc(Nc3ccc(N4CCOCC4)cc3)c2n1 [entospletinib] (assay: log2 fold change, soluble protein after heating vs DMSO (PISA); higher = thermal stabilisation; K562 cells, 10 uM, 30 min; active = over 0.2 and 3.5 SD of the protein, either way, in both replicates (recomputed)).
Procedure, shortened: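 K562 cells at 2×10^6 cells/mL were given 10 μM compound for 30 min. Aliquots then went through 3 min of heating across 48°C-58°C, were pooled, and were extracted in PBS with 0.5% NP-40 at 4°C, and the supernatant after 21,000xg for 90 min was quantified by TMTpro 16plex LC-MS/MS with channel sums equalised. Thermal stability relative to control samples, from duplicates, is given as log2 fold change.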

Sequence of UniProt Q8TEQ6 (Q8TEQ6 whole entry, looked up): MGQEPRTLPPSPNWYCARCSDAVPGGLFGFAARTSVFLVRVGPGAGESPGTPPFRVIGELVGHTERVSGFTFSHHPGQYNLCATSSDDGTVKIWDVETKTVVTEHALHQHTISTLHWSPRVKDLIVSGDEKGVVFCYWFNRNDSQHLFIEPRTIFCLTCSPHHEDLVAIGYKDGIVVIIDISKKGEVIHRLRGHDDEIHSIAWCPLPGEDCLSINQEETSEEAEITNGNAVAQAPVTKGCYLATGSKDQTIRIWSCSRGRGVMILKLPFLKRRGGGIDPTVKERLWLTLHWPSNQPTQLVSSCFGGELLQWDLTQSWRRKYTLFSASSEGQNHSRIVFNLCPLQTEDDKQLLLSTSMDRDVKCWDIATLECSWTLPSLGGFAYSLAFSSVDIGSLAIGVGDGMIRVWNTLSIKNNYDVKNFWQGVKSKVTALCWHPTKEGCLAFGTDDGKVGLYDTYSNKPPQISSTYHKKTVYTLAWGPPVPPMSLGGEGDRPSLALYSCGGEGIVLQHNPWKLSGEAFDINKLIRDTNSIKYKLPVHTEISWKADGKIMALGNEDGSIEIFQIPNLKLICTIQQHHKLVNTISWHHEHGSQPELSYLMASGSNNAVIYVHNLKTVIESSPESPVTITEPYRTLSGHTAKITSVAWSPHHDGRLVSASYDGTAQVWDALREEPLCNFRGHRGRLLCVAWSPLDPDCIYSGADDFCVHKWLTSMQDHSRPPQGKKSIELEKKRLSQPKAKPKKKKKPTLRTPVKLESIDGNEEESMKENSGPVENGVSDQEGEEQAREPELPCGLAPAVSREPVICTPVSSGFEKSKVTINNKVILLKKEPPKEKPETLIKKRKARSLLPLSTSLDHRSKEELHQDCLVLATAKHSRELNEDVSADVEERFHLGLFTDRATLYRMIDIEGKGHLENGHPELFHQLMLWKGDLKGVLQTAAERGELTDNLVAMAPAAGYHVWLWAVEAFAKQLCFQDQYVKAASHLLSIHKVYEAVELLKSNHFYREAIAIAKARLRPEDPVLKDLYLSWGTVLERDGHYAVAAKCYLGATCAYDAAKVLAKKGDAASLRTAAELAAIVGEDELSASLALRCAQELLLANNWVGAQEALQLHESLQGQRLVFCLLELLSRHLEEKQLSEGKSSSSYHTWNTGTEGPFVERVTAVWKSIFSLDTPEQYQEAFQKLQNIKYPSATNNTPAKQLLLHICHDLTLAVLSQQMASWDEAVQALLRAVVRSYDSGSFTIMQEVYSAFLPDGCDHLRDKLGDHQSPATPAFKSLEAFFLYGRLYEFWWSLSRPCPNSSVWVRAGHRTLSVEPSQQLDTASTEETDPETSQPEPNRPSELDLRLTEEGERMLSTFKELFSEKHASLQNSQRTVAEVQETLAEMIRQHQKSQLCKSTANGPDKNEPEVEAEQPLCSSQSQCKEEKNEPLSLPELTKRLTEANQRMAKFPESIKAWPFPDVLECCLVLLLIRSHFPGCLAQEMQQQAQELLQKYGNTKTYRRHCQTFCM
Sequence of UniProt O14929 (O14929 whole entry, looked up): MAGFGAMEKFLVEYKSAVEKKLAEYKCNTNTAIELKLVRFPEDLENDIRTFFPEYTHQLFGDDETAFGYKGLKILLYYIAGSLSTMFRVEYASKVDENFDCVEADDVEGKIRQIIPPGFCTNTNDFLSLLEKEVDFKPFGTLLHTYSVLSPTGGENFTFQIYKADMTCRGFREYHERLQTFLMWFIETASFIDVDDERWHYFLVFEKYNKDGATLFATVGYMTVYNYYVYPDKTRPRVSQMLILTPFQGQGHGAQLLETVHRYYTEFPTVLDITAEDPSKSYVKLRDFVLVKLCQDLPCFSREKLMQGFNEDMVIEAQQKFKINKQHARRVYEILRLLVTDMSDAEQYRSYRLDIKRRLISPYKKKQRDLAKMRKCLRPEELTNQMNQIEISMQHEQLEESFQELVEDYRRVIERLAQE
Sequence of UniProt Q96JB3 (Q96JB3 whole entry, looked up): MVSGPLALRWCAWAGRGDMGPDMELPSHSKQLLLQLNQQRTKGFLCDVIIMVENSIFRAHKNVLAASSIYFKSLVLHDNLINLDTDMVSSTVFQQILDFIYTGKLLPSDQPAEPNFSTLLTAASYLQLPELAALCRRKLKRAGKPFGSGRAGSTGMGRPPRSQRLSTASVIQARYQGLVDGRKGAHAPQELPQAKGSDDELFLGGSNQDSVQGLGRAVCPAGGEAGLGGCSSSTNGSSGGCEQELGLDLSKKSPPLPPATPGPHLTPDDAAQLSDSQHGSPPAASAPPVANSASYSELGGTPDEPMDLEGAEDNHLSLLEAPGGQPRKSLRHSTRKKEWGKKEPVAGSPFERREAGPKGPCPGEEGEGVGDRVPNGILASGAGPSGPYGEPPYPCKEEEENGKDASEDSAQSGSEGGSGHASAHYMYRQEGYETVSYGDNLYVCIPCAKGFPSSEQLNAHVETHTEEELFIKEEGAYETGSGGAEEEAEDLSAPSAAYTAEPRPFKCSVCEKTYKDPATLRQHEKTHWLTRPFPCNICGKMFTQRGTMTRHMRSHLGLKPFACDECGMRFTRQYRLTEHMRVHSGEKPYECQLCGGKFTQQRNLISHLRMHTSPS
Sequence of UniProt P23327 (P23327 whole entry, looked up): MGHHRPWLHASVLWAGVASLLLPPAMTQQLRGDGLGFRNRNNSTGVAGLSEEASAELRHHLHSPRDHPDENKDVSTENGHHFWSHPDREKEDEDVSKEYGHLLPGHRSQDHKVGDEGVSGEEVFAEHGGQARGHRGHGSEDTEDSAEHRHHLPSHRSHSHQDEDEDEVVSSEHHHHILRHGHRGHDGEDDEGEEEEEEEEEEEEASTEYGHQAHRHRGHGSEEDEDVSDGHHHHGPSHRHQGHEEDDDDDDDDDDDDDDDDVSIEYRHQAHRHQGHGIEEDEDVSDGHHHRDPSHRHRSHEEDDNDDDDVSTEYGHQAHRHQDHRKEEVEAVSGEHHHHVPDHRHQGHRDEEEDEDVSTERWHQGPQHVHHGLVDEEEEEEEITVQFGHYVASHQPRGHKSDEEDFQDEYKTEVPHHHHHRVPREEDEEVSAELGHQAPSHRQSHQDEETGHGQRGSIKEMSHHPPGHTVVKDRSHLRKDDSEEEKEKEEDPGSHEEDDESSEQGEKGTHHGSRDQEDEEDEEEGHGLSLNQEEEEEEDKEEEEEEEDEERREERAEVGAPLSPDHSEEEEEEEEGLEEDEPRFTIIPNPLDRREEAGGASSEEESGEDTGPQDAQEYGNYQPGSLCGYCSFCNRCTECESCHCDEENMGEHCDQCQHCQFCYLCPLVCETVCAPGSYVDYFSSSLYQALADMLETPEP
Sequence of UniProt P0CL80 (P0CL80 whole entry, looked up): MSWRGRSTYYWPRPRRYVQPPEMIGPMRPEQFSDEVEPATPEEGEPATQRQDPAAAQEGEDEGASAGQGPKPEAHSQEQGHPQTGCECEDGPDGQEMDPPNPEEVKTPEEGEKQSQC
Sequence of UniProt Q8WUI4 (Q8WUI4 whole entry, looked up): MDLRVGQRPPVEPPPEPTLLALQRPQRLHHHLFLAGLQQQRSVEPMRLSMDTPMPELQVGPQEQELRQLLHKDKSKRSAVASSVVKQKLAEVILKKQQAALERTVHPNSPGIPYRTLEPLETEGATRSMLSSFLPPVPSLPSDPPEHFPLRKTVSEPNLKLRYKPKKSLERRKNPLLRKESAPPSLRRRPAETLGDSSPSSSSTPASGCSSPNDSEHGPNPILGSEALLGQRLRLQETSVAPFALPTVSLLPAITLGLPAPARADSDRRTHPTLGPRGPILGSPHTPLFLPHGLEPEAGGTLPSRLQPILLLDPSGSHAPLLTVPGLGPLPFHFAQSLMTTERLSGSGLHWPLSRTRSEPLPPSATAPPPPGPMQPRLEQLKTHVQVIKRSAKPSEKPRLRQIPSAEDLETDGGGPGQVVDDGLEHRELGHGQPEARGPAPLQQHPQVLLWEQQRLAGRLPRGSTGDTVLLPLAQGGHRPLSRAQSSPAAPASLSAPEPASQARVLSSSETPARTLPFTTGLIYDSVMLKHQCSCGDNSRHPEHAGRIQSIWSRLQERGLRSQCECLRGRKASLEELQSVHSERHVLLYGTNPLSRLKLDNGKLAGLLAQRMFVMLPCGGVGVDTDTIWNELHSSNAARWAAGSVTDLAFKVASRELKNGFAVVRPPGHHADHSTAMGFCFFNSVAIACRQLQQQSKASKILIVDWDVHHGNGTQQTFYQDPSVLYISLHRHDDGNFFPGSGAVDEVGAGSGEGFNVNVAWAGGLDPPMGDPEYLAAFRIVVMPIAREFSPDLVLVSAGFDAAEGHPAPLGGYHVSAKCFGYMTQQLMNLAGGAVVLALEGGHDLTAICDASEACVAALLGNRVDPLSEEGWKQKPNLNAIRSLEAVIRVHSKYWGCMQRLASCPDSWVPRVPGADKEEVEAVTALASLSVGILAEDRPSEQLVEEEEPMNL
Sequence of UniProt P85037 (P85037 whole entry, looked up): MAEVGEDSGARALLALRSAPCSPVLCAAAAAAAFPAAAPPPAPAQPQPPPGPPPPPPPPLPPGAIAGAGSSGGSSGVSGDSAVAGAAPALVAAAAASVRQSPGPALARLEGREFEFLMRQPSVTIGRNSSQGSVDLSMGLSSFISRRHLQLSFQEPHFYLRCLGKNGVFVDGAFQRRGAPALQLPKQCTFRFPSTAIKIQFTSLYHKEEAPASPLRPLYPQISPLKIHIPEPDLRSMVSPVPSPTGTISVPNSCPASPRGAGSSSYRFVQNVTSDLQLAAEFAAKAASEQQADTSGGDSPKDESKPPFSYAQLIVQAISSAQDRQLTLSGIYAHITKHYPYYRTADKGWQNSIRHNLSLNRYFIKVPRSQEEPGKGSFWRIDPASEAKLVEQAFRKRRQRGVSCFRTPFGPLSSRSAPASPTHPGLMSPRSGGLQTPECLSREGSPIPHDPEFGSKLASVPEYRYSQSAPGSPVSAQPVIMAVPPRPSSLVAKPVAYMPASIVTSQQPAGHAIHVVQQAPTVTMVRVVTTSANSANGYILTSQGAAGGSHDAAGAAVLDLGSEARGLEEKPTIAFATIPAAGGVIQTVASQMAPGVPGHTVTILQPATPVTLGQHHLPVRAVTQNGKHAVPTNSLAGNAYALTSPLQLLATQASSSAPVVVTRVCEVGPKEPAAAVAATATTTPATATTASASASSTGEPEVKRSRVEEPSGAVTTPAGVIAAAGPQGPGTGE

log2 fold change, inactive:
HRC (UniProt P23327) 0.032
GEMIN5 (UniProt Q8TEQ6) 0.058
FASTKD1 (UniProt Q53R41) -0.11
GCSH (UniProt P23434) 0.037
HAT1 (UniProt O14929) -0.021
FUCA1 (UniProt P04066) -0.018
FBXO9 (UniProt Q9UK97) -0.065
GAGE12F (UniProt P0CL80) 0.031
ICMT (UniProt O60725) 0.303
FBXO6 (UniProt Q9NRD1) -0.055
HDAC7 isoform 5 (UniProt Q8WUI4) -0.024
HIC2 (UniProt Q96JB3) 0.129
HEXB (UniProt P07686) -0.026
GOLGB1 isoform 2 (UniProt Q14789) 0.058
FOXK1 (UniProt P85037) 0.262
